Results from PubChem BioAssay AID485318 (Broad Institute, 2010).
Fewer than 10 of roughly 1,400 compounds were called active.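 Rule for the calls: active = fluorescence-lowering compounds whose fitted half-maximal concentration is at or below ten times the highest valid dose tested; inconclusive = flat curve at 30 to 70% inhibition, or poor fit; inactive = the rest.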 A selection follows.

target: Histone deacetylase 3 (Homo sapiens) (UniProt O15379); assay: HDAC3 deacetylase inhibitors, dose response, counter-screen for JMJD2C/GASC1 demethylase inhibitor project, biochemical, fluorescence, cherry-picked samples (AID 485318); conditions: recombinant HDAC3, fluorogenic peptide/trypsin coupled; series mostly up to 12 µM;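 note: enzyme preincubated with compound before substrate and trypsin were added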
Sequence (O15379 whole entry, looked up): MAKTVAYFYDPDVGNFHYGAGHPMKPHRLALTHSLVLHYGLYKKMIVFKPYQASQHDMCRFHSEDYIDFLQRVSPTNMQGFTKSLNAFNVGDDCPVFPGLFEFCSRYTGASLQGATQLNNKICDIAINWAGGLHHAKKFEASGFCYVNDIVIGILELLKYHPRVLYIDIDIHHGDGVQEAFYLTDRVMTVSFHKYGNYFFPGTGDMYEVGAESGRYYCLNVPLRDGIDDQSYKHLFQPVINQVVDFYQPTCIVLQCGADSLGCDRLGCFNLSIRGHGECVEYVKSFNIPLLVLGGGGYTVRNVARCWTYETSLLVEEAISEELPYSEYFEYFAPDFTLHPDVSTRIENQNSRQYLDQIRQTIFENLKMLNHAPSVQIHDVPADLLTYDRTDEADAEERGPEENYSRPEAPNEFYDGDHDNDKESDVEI

Q: How did the outcome turn out when `CC(=O)N1CCN(c2ccc(NC(=O)c3ccc4ccccc4c3)cc2)CC1` was run?
A: inactive

Q: For `CCN(CC)C(CNS(=O)(=O)c1ccc(Cl)cc1)c1ccccc1` (configuration not stated), which outcome is on record?
A: inactive

Q: How did the outcome turn out when `CCNC(=S)NC(=NCc1cccnc1)Nc1nc(C)cc(C)n1` was run?
A: inactive

Q: For `Cc1ccc(N2NC3(CCN(C(N)=O)CC3)NC2=O)cc1`, which outcome is on record?
A: inactive

Q: Which outcome does the source give for `C=CCNC(=S)NNC(=O)COc1cccc(Cl)c1` here?
A: inactive

Q: How did the outcome turn out when `O=C(O)c1ccccc1OCCOc1ccccc1C(=O)O` was run?
A: inactive

Q: `O=C1NCCC/C1=N/Nc1ccc(F)cc1` was tested. Which outcome did it give?
A: inactive

Q: How did the outcome turn out when `CC(C)NC(=O)N(C)C[C@H]1Oc2ccc(NS(=O)(=O)c3ccccc3)cc2C(=O)N([C@H](C)CO)C[C@H]1C` was run?
A: inactive

Q: For `COc1ccc(-n2cc(C(=O)O)c3ccccc3c2=O)cc1`, which outcome is on record?
A: inactive

Q: Which outcome does the source give for `O=C(C1CCCCC1)N1CCC(c2nc3c(nnn3Cc3c(F)cccc3Cl)c(=O)[nH]2)CC1` here?
A: inactive

Q: For `Cc1ccc(C)c(Cn2c(C(=O)OC(C)C)cc3c2ccn3C)c1`, which outcome is on record?
A: inactive

Q: For `NC(=O)COc1cccc2cccnc12`, which outcome is on record?
A: inactive

Q: With `Cn1c(=O)c2[nH]c(=O)cnc2n(C)c1=S` as the compound, how does the outcome read?
A: inactive

Q: With `Cn1nc(N)nc1N1CCN(c2ccc(F)cc2)CC1` as the compound, how does the outcome read?
A: inactive

Q: `NS(=O)(=O)c1ccc(CNC(=S)Nc2ccc(F)c(Cl)c2)cc1` was tested. Which outcome did it give?
A: inactive

Q: For `O=C(O)c1ccc2c(c1)C(=O)N(CCC1=CCCCC1)C2=O`, which outcome is on record?
A: inactive

Q: Which outcome does the source give for `CC(C)N(Cc1ccccc1)C(=O)COC(=O)c1ccc2c(c1)OCCO2` here?
A: inactive

Q: With `NC(=O)NC(=O)CSc1nnc(-c2ccco2)n1Cc1ccccc1` as the compound, how does the outcome read?
A: inactive

Q: Which outcome does the source give for `O=C(OCc1nnc(-c2ccccc2)o1)c1cc(S(=O)(=O)N2CCOCC2)c(Cl)cc1Cl` here?
A: inactive

Q: `COc1ccc(C)cc1NC(=O)CN(C)S(=O)(=O)c1ccc2c(c1)CC(C)N2C(C)=O` (configuration not stated) was tested. Which outcome did it give?
A: inactive

Q: How did the outcome turn out when `OC[C@H]1O[C@@H]2O[C@H]3[C@H](O)[C@@H](O)[C@@H](O[C@H]4[C@H](O)[C@@H](O)[C@@H](O[C@H]5[C@H](O)[C@@H](O)[C@@H](O[C@H]6[C@H](O)[C@@H](O)[C@@H](O[C@H]7[C@H](O)[C@@H](O)[C@@H](O[C@H]1[C@H](O)[C@H]2O)O[C@@H]7CO)O[C@@H]6CO)O[C@@H]5CO)O[C@@H]4CO)O[C@@H]3CO` was run?
A: inactive

Q: `Cc1ccc(C(=O)NCC(=O)OCC(=O)Nc2ccc(Cl)cc2C(F)(F)F)cc1C` was tested. Which outcome did it give?
A: inactive

Q: How did the outcome turn out when `O=c1[nH]cnc2c1c(-c1ccccc1)cn2-c1ccccc1` was run?
A: inactive

Q: How did the outcome turn out when `Cc1nc2nc(C)c(CCC(=O)NCc3ccc4c(c3)OCO4)c(C)n2n1` was run?
A: inactive

Q: With `O=c1[nH]cc(N2CCCCCC2)c(=O)[nH]1` as the compound, how does the outcome read?
A: inactive

Q: With `O=C(NCc1nnc(SCC(=O)N2CCCCC2)o1)c1c(F)cccc1F` as the compound, how does the outcome read?
A: inactive

Q: `O=C(c1cccs1)N1CCN(S(=O)(=O)c2ccc(F)cc2)CC1` was tested. Which outcome did it give?
A: inactive
